# High-throughput results as filed in PubChem BioAssay.
# Shown are actives, neighbours in structure and some others; about 9.9% of the full set was active somewhere.
# SW480 rereplic – induces DNA re-replication in SW480 colon adenocarcinoma cells. 340,000 tested, 1.8% active. Potency, µM (highest dose often 46.1 µM), for the others: at the highest dose re-replication activation, actives largely listed as activators. SW480 DNA re-replication, Hoechst DNA content imaging, 48 h; also: potency is read from the fitted curve at half-maximal effect; % of control where 0% means no effect; nearly all actives have a fitted effect of over 55% in size
#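 DNA re-replication was detected as more nuclei of elevated Hoechst intensity after 48 hr exposure to compound (23 nL pinned per well of 250 cells).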
# KB-3-1 tox – kills parental KB-3-1 adenocarcinoma cells; KB-3-1 viability, CellTiter-Glo ATP luminescence, 72 h; Potency, µM (titrated, usually from 46.1 µM), hits mostly cytotoxic; 400,000 tested, 1.4% active; also: potency is read from the fitted curve at half-maximal effect; % is scaled to controls: 0 for no effect and ±100 for the full control effect; nearly all actives have a fitted effect of over 60% in size
#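 Luminescent ATP read-out (CellTiter-Glo) measures survival of drug-naive KB-3-1 cells after 72 h compound exposure at 37 °C. Titration series was screened from lowest to highest concentration, with DMSO vehicle plates as background controls.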
# MCF10A rereplic – induces DNA re-replication in MCF 10a normal breast cells | MCF 10A DNA re-replication, Hoechst nuclear intensity, 48 h | Potency, µM (titrated, usually from 46.1 µM), for inactives: top-dose activity, positive = re-replication, actives largely listed as activators | 350,000 tested, 2.9% active | AID 624296; also: potency is read from the fitted curve at half-maximal effect; % of control where 0% means no effect; nearly all actives have a fitted effect of over 50% in size
# IL1B secr inh – inflammasome signaling inhibition, IL-1 beta readout | THP-1 LPS/ATP IL-1B secretion, AlphaLISA, 16 h; active compounds read low | activity change, % at 57.5 µM | 360,000 tested, 4.7% active | AID 743279; in the data active = activity change below about -50%; inconclusive = mostly about -30% to -49%; also: % is scaled to controls: 0 for no effect and ±100 for the full control effect
#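 THP-1 cells pretreated 1 hr with compounds (up to 57.5 uM final), then stimulated with LPS (250 ng/mL final) plus ATP (1.25 mM final); secreted IL-1B measured by AlphaLISA after 16 hr, decreased signal indicating inhibition.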
# KB-V1 cytotox – KB-V1 MDR subline cytotoxicity; KB-V1 MDR cells viability, CellTiter-Glo, 72 h; AID 1347076; Potency, µM (highest dose often 46.1 µM), usual class: cytotoxic; 400,000 tested, 3.4% active; also: potency is read from the fitted curve at half-maximal effect; % is scaled to controls: 0 for no effect and ±100 for the full control effect; nearly all actives have a fitted effect of over 60% in size
#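 KB-V1, DMEM (no phenol red) + 10% FBS; cpd pin-transferred, titration series; 72 h, 37 degrees C; CellTiter-Glo, luminescence. Data normalized, curve-fit.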
# * marks the source's active call; other numbers are inactive results; i = inactive; ? = inconclusive; · = no result shown; [ ] = remark or other dose. Unless noted, calls follow the shape of the dose curve; as a rule, active = well fitted curve in the direction sought with a large enough effect; inconclusive = small, poorly fitted or top-dose-only effect, or another doubt; inactive = no such curve, though single readings can be large; an effect the other way counts as inactive or inconclusive.
SMILES,SW480 rereplic,KB-3-1 tox,MCF10A rereplic,IL1B secr inh,KB-V1 cytotox
C#CCOCCOCCOCCNc1nc(N2CCOCC2)nc(N2CCN(C(=O)CCCCCCCCCCNC(=O)[C@H](CO)n3cc(CCCCCN)nn3)CC2)n1,-10%[9.22 µM],i,-3%,-21,i
COc1cc(C(=O)N2CCN(c3ccccn3)CC2)cc(OC)c1OC,-3%,i,-8%,55,i
COc1cccc(NC2=C(Cl)C(=O)OC2OC(=O)c2ccco2)c1 (centres undefined),?,i,14µM*,?,i
O=C(N/C(=C/c1ccc(Cl)cc1)c1nc2ccccc2[nH]1)c1ccco1,-2%,i,?,-28,12µM*
CCc1ccc(NC(=O)CSc2nc3c(c(=O)[nH]2)CN(Cc2ccc(C)cc2)CC3)cc1,·,i,·,·,i
COc1ccc(-n2c(SCC(C)=O)nc3sc(C)c(C)c3c2=O)cc1,-1%,i,3%,0,i
CCOC(=O)C1(CCc2ccccc2)CCN(Cc2c(O)cccc2OC)CC1,17%,?,?,-92*,?
COc1ccccc1OCC(=O)NNC(=O)Nc1ccc(Cl)cc1,18µM*,18µM*,23µM*,20,10µM*
O=C(Nc1ccc(Cl)cc1)C1Cc2c(-c3cccc(F)c3)ccnc2O1 (centres undefined),·,i,·,-64*,i
CC(=O)N1CCc2cc(Br)cc(S(=O)(=O)N3CCC(C)CC3)c21,·,i,·,·,i
COCC(=O)N1CCC(Oc2ccc(C(=O)N(C)CCCC3CCCC3)cc2)CC1,5%,i,14%,13,i
CCOC(=O)N1CCN(C(=O)c2ccc(NS(=O)(=O)c3ccc(C)cc3)cc2)CC1,-3%,i,0%,0,i
CC1CCC(NS(=O)(=O)c2ccc(Cl)s2)CC1 (centres undefined),0%,i,?,26,i
COc1ccc(NC(=O)CCSCCc2ccccn2)cc1OC,-4%,i,-2%,30,i
CCN(CC)CCNC(=O)CCc1c(C)nc2c(c(C)nn2-c2ccc(C)c(C)c2)c1C,15µM*,?,20%,-7,i
OC[C@H](O)[C@H](O)[C@@H](O)[C@@H](O)[C@@H]1SC(c2ccccc2)=NN1c1ccccc1,?,i,?,-62*,i
COc1cc(C(=O)Oc2cccc(C=O)c2)cc(OC)c1OC,16µM*,i,2%,20,i
Cc1cc(C)cc(NC(=O)c2cc(S(=O)(=O)N3CCCC3)ccc2F)c1,·,i,·,·,i
COC(=O)c1cccc(NC(=O)NC(=O)c2ccc(Cl)cc2)c1,18µM*,i,6%,·,i
Oc1ccc(Nc2nc(-c3ccccc3F)nc3ccccc23)cc1,-11%,i,-5%,0,i
N#C/C(=C/c1cccc(C(F)(F)F)c1)c1nc(CCN2C(=O)c3ccccc3C2=O)cs1,-4%,i,6%,-8,21µM*
COc1ccc(/C=C/C(=O)c2ccc3c4c(cccc24)CC3)cc1OC,?,?,18µM*,-3,16µM*
Cc1cc(C)nc(SC2=CS(=O)(=O)c3ccccc32)n1,21µM*,18µM*,16µM*,-98*,?
NS(=O)(=O)c1ccc(CCNCc2cc(Cl)ccc2OCc2ccccc2)cc1,1%,i,-8%,-100*,i
Cc1ccc(NC(=O)C2CCN(c3nc4ccccc4nc3C(F)(F)F)CC2)cc1F,·,i,·,·,i
SMILES,SW480 rereplic,KB-3-1 tox,MCF10A rereplic,IL1B secr inh,KB-V1 cytotox
Nc1cccc2c1C(=O)N(Cc1cccc(Cl)c1)C2=O,?,i,16µM*,-12,i
Cc1noc(C)c1-c1ccc(C(=O)NCc2cccc(Cl)c2)c2occc12,·,i,·,0,i
COc1ccc(N2c3ccccc3CN(Cc3ccccc3)CC2Cc2cc(OC)c(OC)c(OC)c2)cc1 (centres undefined),·,i,·,-21,i
O=C(Nc1c(Cl)cccc1Cl)C1CCN(C(=O)c2cccs2)CC1,-14%,i,2%,-28,i
CC(=O)n1c(Cl)c(NC(=O)CCl)c2ccccc21,?,?,?,-101*,i
N#C/C(=C\c1ccc(O)c(Br)c1)C(=O)NCc1ccccc1,8.2µM*,i,21µM*,28,i
O=C1CS/C(=N/N=C/c2c[nH]c3ccccc23)N1,129%,i,18µM*,·,i
CC(C)c1nnc(NC(=O)c2ccc3c(c2)OCO3)s1,-26%,i,0%,-17,i
CC(C)Oc1ccc(Nc2ncnc3ccccc23)cc1,7%,i,?,-154*,?
CN(C)S(=O)(=O)c1cccc(NC(=O)c2sccc2-c2ccccc2)c1,-1%,·,?,-13,·
Cc1noc(C)c1COc1ccccc1C(=O)NNC(=O)c1ccccc1F,-5%,i,-2%,-10,?
COc1ccc(C(=O)c2ccc(Br)cc2)c(OC)c1OC,?,i,7%,-9,i
N#Cc1ccc(CN2CCN(C(=O)c3ccccc3)CC2)c(Cl)c1,-6%,i,0%,-6,21µM*
O=C(NCCCN1CCCC1)c1ccc(CS(=O)(=O)c2ccc(Cl)cc2)o1,?,i,?,17,i
Cc1ccc(C(=O)Nc2ccc(NC(=O)c3ccco3)c(C)c2)cc1,-8%,i,-14%,-59*,?
Cc1onc(-c2ccccc2Cl)c1C(=O)NCc1nnnn1-c1ccc(F)c(F)c1,·,i,·,-19,?
COc1ccccc1NC(=O)Cn1c(=O)n(-c2ccc(C)cc2)c(=O)c2c1cnn2C,·,i,·,·,i
c1ccc(-c2nc(NCc3cccs3)c3ccccc3n2)cc1,-7%,i,21%,-7,i
CCc1ccc2[nH]c(=O)c(CN(CCN(C)C)C(=S)NCc3ccco3)cc2c1,-4%,i,-5%,-74*,i
COc1ccccc1C(CNC(=O)c1ccc(C)c(S(=O)(=O)N2CCCCC2)c1)N1CCCC1 (centres undefined),-13%,i,?,-13,i
CN1C(=O)Cc2cc(S(=O)(=O)N3CCN(c4cccc(Cl)c4)CC3)ccc21,-28%,i,-4%,2,i
